# From article PMC7862700, “An all-to-all approach to the identification of sequence-specific readers for epigenetic DNA modifications on cytosine”
# How the values were obtained:
# Assay in all cases: DAPPL (digital affinity profiling via proximity ligation, sequencing); 10 mM Tris-HCl pH 7.5, 50 mM NaCl, 1 mM DTT, 4% glycerol, room temperature, 30 min; GST-TFs on glutathione beads, 16-mer random dsDNA library, 0.1% formaldehyde crosslink after washing; high values mean tight binding
# Conditions in all cases: protein: recombinant; tags: N-terminal GST; dsDNA, one strand shown
# [1] = target: ELF4 (Homo sapiens, UniProt Q99607 1-663)
# ELF4, sequence (Q99607 whole entry, the tested form may be a part): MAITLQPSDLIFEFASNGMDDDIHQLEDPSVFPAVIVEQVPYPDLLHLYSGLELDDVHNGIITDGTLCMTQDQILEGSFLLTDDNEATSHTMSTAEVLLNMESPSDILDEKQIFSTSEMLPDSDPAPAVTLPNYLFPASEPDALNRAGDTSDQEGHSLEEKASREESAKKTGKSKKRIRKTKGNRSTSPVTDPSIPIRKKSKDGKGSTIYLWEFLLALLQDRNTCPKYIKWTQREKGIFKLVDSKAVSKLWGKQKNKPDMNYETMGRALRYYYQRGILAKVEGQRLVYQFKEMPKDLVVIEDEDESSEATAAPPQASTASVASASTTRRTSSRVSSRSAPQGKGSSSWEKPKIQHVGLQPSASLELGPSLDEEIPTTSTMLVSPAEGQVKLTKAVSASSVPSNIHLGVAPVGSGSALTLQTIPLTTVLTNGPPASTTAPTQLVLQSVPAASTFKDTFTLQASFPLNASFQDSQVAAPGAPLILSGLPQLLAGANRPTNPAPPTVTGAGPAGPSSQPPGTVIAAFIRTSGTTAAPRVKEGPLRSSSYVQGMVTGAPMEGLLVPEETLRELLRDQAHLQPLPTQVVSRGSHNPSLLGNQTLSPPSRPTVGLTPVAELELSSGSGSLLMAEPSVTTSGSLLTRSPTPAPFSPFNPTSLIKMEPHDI
# Outline: (§1)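 Pools were built from human transcription factors expressed in yeast as GST fusions, captured on glutathione beads and DNA-barcoded, along with a tag-only sample. Incubation with 200 nmole of a 16-mer random double-stranded DNA library lasted 30 min at room temperature in Tris/NaCl/DTT/glycerol buffer, and was followed by washing, 0.1% formaldehyde crosslinking, proximity ligation, PCR amplification and Illumina NextSeq500 sequencing. Binding signal is the quotient of each hexamer's read frequency for a factor and its frequency for the tag-only sample.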
# [2] = target: T1, ETV2 (Homo sapiens, UniProt O00321 1-342)
# T1 sequence: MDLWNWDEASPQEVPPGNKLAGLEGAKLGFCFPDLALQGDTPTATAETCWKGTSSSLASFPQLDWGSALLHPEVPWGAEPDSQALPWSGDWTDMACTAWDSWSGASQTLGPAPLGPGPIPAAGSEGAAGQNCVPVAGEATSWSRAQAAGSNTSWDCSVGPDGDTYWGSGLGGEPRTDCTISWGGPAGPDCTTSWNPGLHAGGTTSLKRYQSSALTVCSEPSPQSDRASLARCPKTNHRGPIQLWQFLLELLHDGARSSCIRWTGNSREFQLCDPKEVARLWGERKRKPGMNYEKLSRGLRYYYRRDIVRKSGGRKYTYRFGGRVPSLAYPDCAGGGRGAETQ
# Outline: as §1
# [3] = target: T2, ELF3 (Homo sapiens, UniProt P78545 1-371)
# T2 sequence: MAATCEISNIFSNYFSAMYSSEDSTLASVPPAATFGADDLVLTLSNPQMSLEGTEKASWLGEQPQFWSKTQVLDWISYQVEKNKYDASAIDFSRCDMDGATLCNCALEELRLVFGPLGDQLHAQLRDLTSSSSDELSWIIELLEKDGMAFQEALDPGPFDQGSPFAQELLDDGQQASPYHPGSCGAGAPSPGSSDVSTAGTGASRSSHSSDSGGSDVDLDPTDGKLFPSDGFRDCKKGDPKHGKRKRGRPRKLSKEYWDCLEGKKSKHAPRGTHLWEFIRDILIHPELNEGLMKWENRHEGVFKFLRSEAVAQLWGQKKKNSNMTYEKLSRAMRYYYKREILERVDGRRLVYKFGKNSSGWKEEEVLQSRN
# Outline: as §1
# [4] = target: ETV1 (Homo sapiens, UniProt P50549 1-477)
# ETV1, sequence (P50549 whole entry): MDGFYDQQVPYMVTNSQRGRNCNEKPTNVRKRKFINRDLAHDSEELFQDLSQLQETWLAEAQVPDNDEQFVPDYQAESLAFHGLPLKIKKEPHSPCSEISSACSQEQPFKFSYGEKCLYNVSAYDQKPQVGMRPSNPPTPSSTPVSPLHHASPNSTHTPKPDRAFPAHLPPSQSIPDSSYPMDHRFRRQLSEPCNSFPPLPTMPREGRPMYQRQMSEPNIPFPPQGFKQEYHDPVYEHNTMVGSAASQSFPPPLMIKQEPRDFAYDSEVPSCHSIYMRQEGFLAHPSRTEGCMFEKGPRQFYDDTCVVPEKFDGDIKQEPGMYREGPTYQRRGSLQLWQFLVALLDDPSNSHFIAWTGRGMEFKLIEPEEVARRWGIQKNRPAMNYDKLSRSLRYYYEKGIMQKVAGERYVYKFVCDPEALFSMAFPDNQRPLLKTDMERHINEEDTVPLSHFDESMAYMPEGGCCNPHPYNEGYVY
# Outline: as §1
# [5] = target: T3, ERF (Homo sapiens, UniProt P50548 1-548)
# T3 sequence: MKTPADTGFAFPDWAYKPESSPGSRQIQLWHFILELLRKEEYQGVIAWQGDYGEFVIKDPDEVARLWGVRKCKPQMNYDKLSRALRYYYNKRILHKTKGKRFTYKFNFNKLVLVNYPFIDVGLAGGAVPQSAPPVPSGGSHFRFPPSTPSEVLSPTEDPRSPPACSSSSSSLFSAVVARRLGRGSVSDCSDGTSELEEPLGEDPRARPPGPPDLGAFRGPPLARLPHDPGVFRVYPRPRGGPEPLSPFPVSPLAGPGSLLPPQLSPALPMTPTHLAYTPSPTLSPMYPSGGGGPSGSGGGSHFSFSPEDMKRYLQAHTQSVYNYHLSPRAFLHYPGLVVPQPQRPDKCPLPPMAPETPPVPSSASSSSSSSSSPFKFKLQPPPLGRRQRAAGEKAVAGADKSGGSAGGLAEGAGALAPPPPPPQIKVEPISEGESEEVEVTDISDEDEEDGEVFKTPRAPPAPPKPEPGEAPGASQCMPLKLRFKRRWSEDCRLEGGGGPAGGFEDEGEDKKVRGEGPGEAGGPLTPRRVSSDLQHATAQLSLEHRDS
# Outline: as §1
# [6] = target: T4, ETV3L (Homo sapiens, UniProt Q6ZN32 1-361)
# T4 sequence: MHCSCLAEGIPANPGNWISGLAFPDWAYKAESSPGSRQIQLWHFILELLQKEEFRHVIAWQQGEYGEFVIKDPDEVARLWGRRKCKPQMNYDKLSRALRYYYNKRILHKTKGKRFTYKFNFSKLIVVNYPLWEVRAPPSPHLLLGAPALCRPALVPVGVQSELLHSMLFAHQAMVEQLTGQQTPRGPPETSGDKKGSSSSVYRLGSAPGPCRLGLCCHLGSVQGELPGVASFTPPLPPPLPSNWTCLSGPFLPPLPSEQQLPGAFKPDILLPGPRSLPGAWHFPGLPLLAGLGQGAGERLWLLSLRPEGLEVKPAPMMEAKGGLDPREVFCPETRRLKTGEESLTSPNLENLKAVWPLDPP
# Outline: as §1
# [7] = target: T5, ETS2 (Homo sapiens, UniProt P15036 1-469)
# T5 sequence: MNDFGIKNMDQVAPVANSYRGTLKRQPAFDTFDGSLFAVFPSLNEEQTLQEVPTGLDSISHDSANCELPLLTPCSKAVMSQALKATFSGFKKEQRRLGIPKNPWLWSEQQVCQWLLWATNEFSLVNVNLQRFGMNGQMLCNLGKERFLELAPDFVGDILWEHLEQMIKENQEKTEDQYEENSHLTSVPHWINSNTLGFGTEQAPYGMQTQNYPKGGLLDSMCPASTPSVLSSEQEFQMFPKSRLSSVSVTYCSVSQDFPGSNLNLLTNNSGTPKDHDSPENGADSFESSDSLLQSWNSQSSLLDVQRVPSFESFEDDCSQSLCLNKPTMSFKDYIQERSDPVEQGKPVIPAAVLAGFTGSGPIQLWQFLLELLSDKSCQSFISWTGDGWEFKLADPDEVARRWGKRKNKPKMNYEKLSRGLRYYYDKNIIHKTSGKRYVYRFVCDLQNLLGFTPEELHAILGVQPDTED
# Outline: as §1
# [8] = target: T6, ETV7 (Homo sapiens, UniProt Q9Y603 1-341)
# T6 sequence: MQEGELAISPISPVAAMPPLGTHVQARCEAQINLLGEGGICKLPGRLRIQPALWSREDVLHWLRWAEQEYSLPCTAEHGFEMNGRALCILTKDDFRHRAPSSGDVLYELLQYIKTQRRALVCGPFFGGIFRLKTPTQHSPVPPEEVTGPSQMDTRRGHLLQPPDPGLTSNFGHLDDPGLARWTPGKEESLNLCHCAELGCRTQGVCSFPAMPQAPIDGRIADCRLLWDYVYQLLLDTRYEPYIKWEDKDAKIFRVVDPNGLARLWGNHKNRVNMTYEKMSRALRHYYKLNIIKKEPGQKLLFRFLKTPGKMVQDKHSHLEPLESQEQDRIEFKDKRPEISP
# Outline: as §1
# [9] = target: T7, ETV3 (Homo sapiens, UniProt P41162-2 1-143)
# T7 sequence: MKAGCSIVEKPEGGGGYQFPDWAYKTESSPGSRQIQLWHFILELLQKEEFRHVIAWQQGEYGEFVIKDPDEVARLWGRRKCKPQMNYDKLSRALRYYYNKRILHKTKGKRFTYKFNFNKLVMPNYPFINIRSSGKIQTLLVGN
# Outline: as §1
# [10] = target: ETV6 (Homo sapiens, UniProt P41212 1-452)
# ETV6, sequence (P41212 whole entry): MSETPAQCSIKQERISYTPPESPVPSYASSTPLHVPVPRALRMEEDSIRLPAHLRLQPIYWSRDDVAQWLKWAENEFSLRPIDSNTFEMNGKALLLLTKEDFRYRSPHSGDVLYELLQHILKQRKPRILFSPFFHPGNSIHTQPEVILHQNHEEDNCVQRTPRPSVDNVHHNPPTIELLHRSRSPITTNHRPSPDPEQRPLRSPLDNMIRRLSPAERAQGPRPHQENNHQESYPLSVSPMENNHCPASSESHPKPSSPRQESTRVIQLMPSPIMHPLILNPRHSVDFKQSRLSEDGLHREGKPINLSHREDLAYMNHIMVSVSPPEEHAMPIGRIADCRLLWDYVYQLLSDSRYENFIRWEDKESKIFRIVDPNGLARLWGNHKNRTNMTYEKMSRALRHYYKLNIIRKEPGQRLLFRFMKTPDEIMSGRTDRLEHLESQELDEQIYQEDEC
# Outline: as §1
sequence,measurement,setting,value
CATGCA,binding signal,[1],"1.11 fold enrichment (6-mer frequency, TF over GST control)"
same,binding signal,[2],"1.12 fold enrichment (6-mer frequency, TF over GST control)"
same,binding signal,[3],"1.16 fold enrichment (6-mer frequency, TF over GST control)"
same,binding signal,[4],"1.11 fold enrichment (6-mer frequency, TF over GST control)"
same,binding signal,[5],"1.09 fold enrichment (6-mer frequency, TF over GST control)"
same,binding signal,[6],"1.16 fold enrichment (6-mer frequency, TF over GST control)"
same,binding signal,[7],"1.06 fold enrichment (6-mer frequency, TF over GST control)"
same,binding signal,[8],"1.03 fold enrichment (6-mer frequency, TF over GST control)"
same,binding signal,[9],"1.05 fold enrichment (6-mer frequency, TF over GST control)"
same,binding signal,[10],"1.18 fold enrichment (6-mer frequency, TF over GST control)"
